Measured values from PubChem BioAssay.
Active and inactive are the calls of the source.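 The calls were made as follows, unless noted: active = mean z-score across replicates of 1.96 or higher in either the MELAS or the Rieske mutant cell line; inactive = the rest.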

Columns and labels:
[1] = viability loss with induced miR-34 in A549 – imaging, A549 dox-inducible miR-34, nuclei and caspase counts, primary screen (AID 1347080;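 active = compounds whose cell count with miR-34 switched on is under 0.7 times the count with it off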); conditions: A549 miR-34 inducible, Hoechst nuclei count, 48 h
[2] = MELAS cybrid and Rieske KO viability enhancers – cell-based, MELAS cybrids, Rieske KO mouse fibroblasts, CellTiter-Glo, primary screen (AID 1508586); conditions: low glucose;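 also: z relative to plate mean and SD of compound and empty wells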
[3] = stronger effect = lower value, cell number ratio, induced over uninduced
[4] = measured here: relative caspase fold change +Dox/-Dox
[5] = measured here: total cells with miR-34 induction, stronger effect = lower value
[6] = measured here: total cells without miR-34 induction
[7] = MELAS cybrid survival, CellTiter-Glo 48 h, stronger effect = higher value
[8] = Rieske KO mouse fibroblast survival, CellTiter-Glo 72 h
Also: test concentration not given here.

Compound	fold change [1, 3]	fold change [1, 4]	cell count [1, 5]	cell count [1, 6]	z-score [2, 7]	z-score [2, 8]
OCC1OC(Oc2ccc(O)cc2)C(O)C(O)C1O (stereo not given)	0.859 (inactive)	1.01	7730	9000	-0.228 (inactive)	0.468
COc1cc2c(c(OC)c1OC)-c1c(cc3c(c1OC)OCO3)CC(C)C(C)C2 (stereo not given)	0.915 (inactive)	1.02	7770	8490	-0.0751 (inactive)	-0.149
CN1CC[C@H](c2c(O)cc(O)c3c(=O)cc(-c4ccccc4Cl)oc23)C(O)C1 (stereo not given in full)	0.938 (inactive)	1.82	1600	1700	3.42 (active)	-0.841
CC(C)=CCC[C@](C)(OC1OC(COC2OCC(O)C(O)C2O)C(O)C(O)C1O)C1CC[C@]2(C)[C@@H]1C(O)C[C@H]1[C@@]3(C)CCC(OC4OC(CO)C(O)C(O)C4O)C(C)(C)[C@@H]3CC[C@]12C (stereo not given in full)	0.96 (inactive)	0.422	7600	7910	-0.238 (inactive)	0.0165
CCCCc1ncc(C=C(Cc2cccs2)C(=O)O)n1Cc1ccc(C(=O)O)cc1	0.858 (inactive)	0.882	8440	9840	-0.00421 (inactive)	-0.115
CNCc1ccc(C)c(NC(=O)c2ccc(Nc3nc(-c4ccccc4)c4ccccc4n3)cc2)c1	0.989 (inactive)	0.59	6570	6650	-0.615 (inactive)	-0.107
C=CC[N+]1(C2C[C@H]3[C@@H]4CC[C@H]5CC(O)C(N6CCOCC6)C[C@]5(C)[C@@H]4CC[C@]3(C)C2OC(C)=O)CCCC1 (stereo not given in full)	0.951 (inactive)	0.974	8100	8520	-0.403 (inactive)	0.424
CCN1CCN(C(=O)NC(C(=O)NC2C(=O)N3C(C(=O)O)=C(CSc4nnnn4C)CS[C@H]23)c2ccc(O)cc2)C(=O)C1=O (stereo not given in full)	0.907 (inactive)	0.724	7730	8520	0.121 (inactive)	0.0185
COC1CC2CCC(C)[C@](O)(O2)C(=O)C(=O)N2CCCC[C@H]2C(=O)OC(C(C)CC2CCC(n3cnnn3)C(OC)C2)CC(=O)C(C)C=C(C)C(O)C(OC)C(=O)C(C)CC(C)C=CC=CC=C1C (stereo not given in full)	1.13 (inactive)	0.353	5100	4500	3.99 (active)	2.04
CCOC(=O)C(CCc1ccccc1)NC(C)C(=O)N1CCCC1C(=O)O (stereo not given)	0.954 (inactive)	0.968	7520	7880	-0.0746 (inactive)	-0.409
N#CC1CCCN1C(=O)CNC12CC3CC(CC(O)(C3)C1)C2 (stereo not given)	0.959 (inactive)	0.68	8400	8750	-0.00674 (inactive)	0.11
CCNC(=O)CCCC=CCC1C(O)CC(O)C1C=CC(O)CCc1ccccc1 (stereo not given)	0.925 (inactive)	0.991	6700	7250	-0.401 (inactive)	-0.137
Cc1nc(C#Cc2ccnc(Cl)c2)c(C)n1-c1ccc(OC(F)(F)F)cc1	1.01 (inactive)	0.784	6890	6830	-0.149 (inactive)	0.0252
CCC(=O)OCC(=O)[C@]1(OC(=O)CC)C(C)C[C@H]2[C@@H]3CCC4=CC(=O)C=C[C@]4(C)[C@]3(Cl)C(O)C[C@@]21C (stereo not given in full)	0.952 (inactive)	0.747	5950	6250	-0.503 (inactive)	-0.134
C#CCC(Cc1cnc2nc(N)nc(N)c2n1)c1ccc(C(=O)NC(CCC(=O)O)C(=O)O)cc1 (stereo not given)	1.12 (inactive)	0.784	2390	2130	-0.188 (inactive)	0.624
C=C1C(=CC=C2CCC[C@]3(C)C(C(C)CCCC(C)(C)O)CC[C@@H]23)CC(O)CC1O (stereo not given in full)	0.915 (inactive)	1.06	6550	7160	-0.468 (inactive)	0.543
CN1CCCC1Cc1c[nH]c2ccc(CCS(=O)(=O)c3ccccc3)cc12 (stereo not given)	0.975 (inactive)	1.13	9340	9580	-0.473 (inactive)	-0.595
Cc1ccc(C(=O)N(CCCN)C(c2oc3cc(Cl)ccc3c(=O)c2Cc2ccccc2)C(C)C)cc1 (stereo not given)	0.942 (inactive)	0.732	1220	1290	2.62 (active)	0.0146
CCCC(C)NC(=O)c1ccc(Cl)c(Cl)c1 (stereo not given)	0.868 (inactive)	0.485	8950	10300	-0.371 (inactive)	0.701
CC(C)(C)[N+]([O-])=Cc1ccc(S(=O)(=O)O)cc1S(=O)(=O)O	0.908 (inactive)	1.03	9880	10900	-0.368 (inactive)	0.732

Compound	fold change [1, 3]	fold change [1, 4]	cell count [1, 5]	cell count [1, 6]	z-score [2, 7]	z-score [2, 8]
COc1cc(C2Oc3cc(C4Oc5cc(O)cc(O)c5C(=O)C4O)ccc3OC2CO)ccc1O (stereo not given)	0.923 (inactive)	0.695	9600	10400	-0.412 (inactive)	0.872
CC(C)c1onc(-c2c(Cl)cccc2Cl)c1COc1ccc(C=Cc2cccc(C(=O)O)c2)c(Cl)c1	0.901 (inactive)	1.37	7080	7860	0.359 (inactive)	-0.609
Cc1cc(=O)oc2c(C=O)c(O)ccc12	0.88 (inactive)	0.552	8210	9320	-0.241 (inactive)	0.915
CC(=O)NC1C(N=C(N)N)C=C(C(=O)O)O[C@H]1C(O)C(O)CO (stereo not given in full)	0.903 (inactive)	0.622	9700	10700	-0.333 (inactive)	0.922
CC(C)CC(NC(=O)C(Cc1ccccc1)NC(=O)c1cnccn1)B(O)O (stereo not given)	0.948 (inactive)	0.953	1020	1080	-0.496 (inactive)	-2.5
Cc1ccc(-n2sc(=O)n(Cc3ccc(F)cc3)c2=O)cc1	0.959 (inactive)	0.337	8430	8790	-0.268 (inactive)	-0.132
C#C[C@@]1(O)CC[C@H]2[C@@H]3CCC4=CC(=O)CC[C@@H]4[C@@H]3CC[C@@]21CC	0.929 (inactive)	0.428	7310	7880	-0.214 (inactive)	0.0474
COC1CC2CCC(C)[C@@](O)(O2)C(=O)C(=O)N2CCCCC2C(=O)OC(C(C)CC2CCC(OCCO)C(OC)C2)CC(=O)C(C)C=C(C)C(O)C(OC)C(=O)C(C)CC(C)C=CC=CC=C1C (stereo not given in full)	1.03 (inactive)	1	4550	4420	0.115 (inactive)	1.87
O=C(O)C1OC(Oc2cc3oc(-c4ccccc4)cc(=O)c3c(O)c2O)C(O)C(O)C1O (stereo not given)	0.916 (inactive)	1.12	7800	8520	-0.174 (inactive)	0.279
O=C(Nc1ccccc1)Nc1ccc(-c2ccc(C(=O)C3CCCC3C(=O)O)cc2)cc1 (stereo not given)	0.846 (inactive)	0.729	9210	10900	-0.239 (inactive)	0.453
CC1CC[C@]2(C(=O)O)CC[C@]3(C)C(=CC[C@H]4[C@@]5(C)CC(O)C(O)[C@@](C)(CO)[C@@H]5CC[C@]43C)[C@H]2C1C (stereo not given in full)	0.88 (inactive)	0.855	8330	9460	-0.312 (inactive)	0.68
C[C@]12C[C@@]3(O)O[C@@H](O1)[C@]1(COC(=O)c4ccccc4)[C@H]3C[C@@]12OC1OC(CO)C(O)C(O)C1O (stereo not given in full)	0.87 (inactive)	0.575	8970	10300	-0.445 (inactive)	-0.113
COC(=O)C1=COC(O)[C@@H]2C(CO)=CC[C@H]12 (stereo not given in full)	0.899 (inactive)	1	8660	9630	-0.314 (inactive)	-0.656
CC(NC(=O)Cc1cc(F)cc(F)c1)C(=O)NC1C(=O)N(C)c2ccccc2-c2ccccc21 (stereo not given)	0.913 (inactive)	0.674	8480	9280	-0.38 (inactive)	1.69
O=C(C=Cc1ccccc1)NC(NC(=S)Nc1ccc(Cl)cc1)C(Cl)(Cl)Cl (stereo not given)	0.995 (inactive)	0.524	2510	2520	-0.431 (inactive)	-0.459
CCC1C(=O)N(C)c2cnc(Nc3ccc(C(=O)NC4CCC(N5CCN(CC6CC6)CC5)CC4)cc3OC)nc2N1C(C)C (stereo not given)	1.2 (inactive)	0.875	1460	1210	6.19 (active)	-4.08
N#Cc1c(Oc2ccc(F)c(NC(=O)Cc3cccc(C(F)(F)F)c3)c2)ccc2nc(NC(=O)C3CC3)sc12	1.2 (inactive)	0.284	2200	1840	-0.453 (inactive)	0.158
Cc1cn(C2CC(O)C(CO)O2)c(=O)[nH]c1=O (stereo not given)	0.853 (inactive)	1.28	7950	9310	-0.34 (inactive)	0.719
CC(CNC(=O)c1cccnc1)NC(=O)c1cccnc1 (stereo not given)	0.92 (inactive)	1.03	9140	9930	-0.163 (inactive)	-0.298
C=C[C@]1(C)CC(OC(=O)CSC(C)(C)CNC(=O)C(N)C(C)C)[C@@]2(C)C(C)CC[C@]3(CCC(=O)[C@H]32)C(C)C1O (stereo not given in full)	0.851 (inactive)	1.9	6360	7470	6.17 (active)	2.78
